HT1080 IDH1KD tx = kills HT-1080 cells with IDH1 knockdown. HT-1080 IDH1 knockdown viability, ATP luminescence, 48 h. Potency, µM (series often up to 46.1 µM), for inactives: top-dose activity, negative = toxicity, actives largely listed as cytotoxic. actives 2% (n = 360,000). AID 686971;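 also: potency is read from the fitted curve at half-maximal effect; 0% = DMSO wells and -100% = cell-free medium wells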
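After a 2 h attachment period, IDH1KD HT-1080 cells took pin-transferred compound for 48 h at 37 °C; ATP-based luminescence after 10 min room-temperature reagent incubation reported viability.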
TDP1 cell noCPT = qHTS for Inhibitors of human tyrosyl-DNA phosphodiesterase 1 (TDP1): qHTS in cells in absence of CPT; actives 15% (n = 420,000); Potency, µM (titrated, usually from 46.2 µM), inactives show top-dose activity change, negative = growth inhibition, actives largely listed as inhibitors; DT40 Tdp1-/- hTDP1 cells, no CPT, ATP luminescence, 48 h; AID 686978, 2013; also: potency is read from the fitted curve at half-maximal effect; nearly all actives have a fitted effect of over 55% in size
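Chicken DT40 Tdp1-/- cells stably complemented with human TDP1 were seeded at 400 cells/well with DMSO in place of 20 nM camptothecin. After compound pinning, cells grew at least 48 hr at 37 °C; viability read by CellTiter-Glo luminescence.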
DT40 TDP1 CPT = growth inhibition of DT40 Tdp1-/-;hTDP1 cells with camptothecin (screen for TDP1 inhibitors); chicken DT40 Tdp1-/-;hTDP1 cells + 20 nM CPT, ATP luminescence, 48 h; Potency, µM (doses to about 46.2 µM), without a hit: at the top dose activity change, negative = growth inhibition, most hits filed as inhibitors; actives 12% (n = 420,000); AID 686979; also: potency is read from the fitted curve at half-maximal effect; nearly all actives have a fitted effect of over 55% in size
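Chicken DT40 Tdp1-/- cells complemented with human TDP1, 400 cells/well, exposed to compounds plus 20 nM camptothecin for at least 48 h at 37 C; viability read as ATP content by CellTiter-Glo luminescence.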
IL-1B inflam inh = blocks inflammasome-driven IL-1 beta release. THP-1 LPS/ATP IL-1B secretion, AlphaLISA, 16 h; active compounds read low. activity change, % at 57.5 µM. actives 4.7% (n = 360,000); in the data active = activity change below about -50%; inconclusive = mostly about -30% to -49%
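THP-1 cells pretreated 1 hr with compounds (up to 57.5 uM final), then stimulated with LPS (250 ng/mL final) plus ATP (1.25 mM final); secreted IL-1B measured by AlphaLISA after 16 hr, decreased signal indicating inhibition.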
ELG1 repair inh = inhibitors of ELG1-dependent DNA repair in HEK293T cells. Potency, µM (series often up to 46.1 µM), inactives show at the top dose activity change, negative = inhibition, hits mostly inhibitors. HEK293T ELG1-luciferase reporter, luminescence, 16 h; DNA damage induced by 5-fluorouridine. actives 2.3% (n = 330,000). AID 504467; also: potency is read from the fitted curve at half-maximal effect; nearly all actives have a fitted effect of over 55% in size
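HEK293T cells expressing luciferase-tagged ELG1 (2,000/well) received 5-Fluorouridine plus compound or DMSO for 16 hr at 37 °C. Luciferase was read by ONE-Glo luminescence after 30 min at room temperature.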
HT1080-NT tox = kills 2HG-producing HT-1080-NT fibrosarcoma cells. HT-1080-NT fibrosarcoma viability, CellTiter-Glo ATP luminescence, 48 h. Potency, µM (top dose mostly 46.1 µM), for the others: at the highest dose activity, negative = less viability, hits mostly cytotoxic. actives 1.6% (n = 360,000);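 also: NT is the 2HG producing partner of a matched IDH1 knockdown line; potency is read from the fitted curve at half-maximal effect; 0% = DMSO-treated cells and -100% = media-only wells without cells; nearly all actives have a fitted effect of over 55% in size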
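Viability by CellTiter-Glo luminescence after 48 h compound exposure at 37C of HT-1080-NT cells (750/well, RPMI, 5% FBS). % activity scaled between DMSO wells and medium-only wells, then curve-fitted and categorized by curve class.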
An asterisk follows results filed as active; ? = inconclusive; . = no result given; [ ] = another dose, or the depositor's remark. An excerpt weighted towards active compounds, which were near 19% of everything screened. Unless noted, calls follow the shape of the dose curve; as a rule, active = well fitted curve in the direction sought with a large enough effect; inconclusive = small, poorly fitted or top-dose-only effect, or another doubt; inactive = no such curve, though single readings can be large; an effect the other way counts as inactive or inconclusive. Unless noted, % is scaled to controls: 0 for no effect and ±100 for the full control effect.

SMILES	HT1080 IDH1KD tx	TDP1 cell noCPT	DT40 TDP1 CPT	IL-1B inflam inh	ELG1 repair inh	HT1080-NT tox
C/C(=N/NC(=O)c1ccncc1)c1ccccc1	22%	-5%	4%	0	?	11%
COc1cccc(-c2nnc3sc(-c4ccccc4)nn23)c1	-11%	23µM*	?	-24	3%	-2%
COC(CNC(=O)c1cc(S(=O)(=O)N2CCc3ccccc32)ccc1F)OC	15%	0%	?	1	-1%	22%
Cc1ccc(CNC(=O)c2c(Nc3ccccc3C)sc(C(=O)c3ccc(F)cc3)c2N)cc1	.	15µM*	?	.	.	.
O=C(Cc1ccccc1[N+](=O)[O-])Nc1nccs1	0%	?	8.2µM*	15	-8%	1%
CCOc1nc2ccccc2cc1C=O	-29%	2.6µM*	2.3µM*	55	-6%	-15%
COc1ccc(/C=C/C2=CCN(Cc3ccc(OC)cc3)CC2)cc1	-3%	-28%	-27%	-22	?	-21%
CCOCCn1c2ccccc2c2nc3ccccc3nc21	-1%	?	?	?	2%	0%
CCn1c2ccccc2c2cc(NC(=O)CSc3nnc(-c4ccccc4)o3)ccc21	21µM*	21µM*	9.2µM*	?	-12%	?
CC(OC(=O)c1cccs1)C(=O)Nc1nc(-c2ccccc2)cs1 (stereo not drawn)	-5%	?	?	2	?	20%
CS(=O)(=O)N1CCC2(CC1)CN(C(c1ccccc1)c1ccccc1)C2	.	-3%	6%	.	.	.
COc1ccc(C(=O)Nc2ccccc2C(=O)N2CCCCCC2)cc1OC	1%	8%	12%	-9	0%	0%
COc1ccc(-c2cccc(NS(=O)(=O)c3cc(C)ccc3OC)c2)nn1	.	23µM*	16µM*	.	.	.
C=CCn1c2ccccc2c(=O)c2cc(C#CC[C@@H](C)O)ccc21	-2%	10µM*	8.2µM*	-67*	?	-11%
C[C@H]1COC[C@@H](C/C=C/c2ccccc2)N1c1ccccc1	10%	?	?	45	.	3%
C#CCOCCOCCOCCNc1nc(N2CCN(C(=O)CCCCCCCCCCNC(=O)[C@@H](CCC(=O)O)n3cc(CCCCCN)nn3)CC2)nc(N2CCN(C(=O)CCCCCCCCCCNC(=O)[C@H]([C@@H](C)CC)n3cc(CCCCCN)nn3)CC2)n1	-3%	?	-6%	-95*	-24%	-18%
COc1ccccc1C(=O)Nc1cc2c(cc1N1CCOCC1)n(C)c(=O)n2C	.	-4%	-20%	.	.	.
O=C(Cc1csc(NC(=O)Nc2cccc(Cl)c2)n1)NC1CCCC1	-1%	?	?	-17	1%	1%
COc1ccccc1NC(=O)c1sc2nc3c(cc2c1N)CN(Cc1ccccc1)CC3	.	?	15µM*	.	.	.
Fc1ccccc1/C=C1\CCCC2=C1NC(=S)NC2c1ccccc1F (stereo not drawn)	?	?	?	-5	?	-19%
COc1cccc(NC(=S)NC(=O)/C=C/c2ccco2)c1	6.5µM*	15µM*	18µM*	32	?	21µM*
N#Cc1ccc(NC(=O)Nc2ccc(Cl)cc2)cc1	?	3.7µM*	2.9µM*	-110*	?	15µM*
CCOC(=O)c1ccc(NC(=O)c2c(NC(=O)CCC(=O)O)sc3c2CCCCC3)cc1	11%	29µM*	0%	-17	?	6%
C[C@@H]1CN([C@H](C)CO)C(=O)CCCn2cc(nn2)CO[C@H]1CN(C)C(=O)Nc1ccccc1C(F)(F)F	11%	-4%	-16%	9	.	-4%
CCOc1ccc(N2CC(NC(=O)c3ccc(S(=O)(=O)N4CCCC4)cc3)CC2=O)cc1 (stereo not drawn)	.	-23%	6%	.	.	.
SMILES	HT1080 IDH1KD tx	TDP1 cell noCPT	DT40 TDP1 CPT	IL-1B inflam inh	ELG1 repair inh	HT1080-NT tox
O=C(COC(=O)c1ccc(F)cc1F)Nc1cc(S(=O)(=O)N2CCOCC2)ccc1Cl	1%	-22%	-1%	-9	8%	11%
O=C(C[C@@H]1C/C=C/CC[C@@H](Cc2ccc(F)cc2)C(=O)OC[C@H](Cc2ccccc2)NC1=O)N[C@H](CO)Cc1ccccc1	?	5.2µM*	9.2µM*	-18	?	?
Cc1ccccc1OCCn1cc(C(=S)N2CCN(C)CC2)c2ccccc21	-11%	15µM*	?	?	-22%	-10%
CCCC(=O)Nc1ccccc1-c1nnn(CC(=O)Nc2ccc(OC)cc2)n1	-12%	21µM*	?	7	-29%	-10%
CCC1CCc2nc3sc(C(=O)Nc4ccc(C)cc4)c(N)c3cc2C1 (stereo not drawn)	.	7.3µM*	12µM*	.	.	.
CCCN1CCN(CCCNC(=O)c2ccc3c(Cl)c4c(nc3c2)CCCC4)CC1	?	8.2µM*	21µM*	-56*	8%	?
O=C(NC1CCN(Cc2ccccc2)CC1)C1CCN(S(=O)(=O)c2ccc(Cl)cc2)CC1	-20%	16µM*	?	-24	-17%	-6%
Cc1cc(C)c(O)c(CN(C)Cc2cc(Cl)cc(Cl)c2O)c1	?	16µM*	?	-90*	.	?
Cc1nn(CC(=O)NC2CC2)c(=O)c2cc3ccccc3n12	.	-8%	-3%	.	.	.
CCOC(=O)[C@]12CCC=C1N(Cc1ccco1)C(=O)[C@H](CC(=O)NCc1ccc(OC)c(OC)c1)C2	1%	-20%	-24%	5	.	3%
CC(C)c1cc(Cn2c3ccccc3c(=O)n2C(C)C)on1	8%	-9%	-24%	33	.	22%
CN(C)c1ccc(/C=C/c2nc(-c3ccccc3O)n(-c3ccccc3)n2)cc1	.	?	16µM*	.	.	.
Cc1cccc(Cn2c(=O)n(CCc3ccccc3)c(=O)c3sc4ccccc4c32)c1	.	-11%	-3%	.	.	.
CN(C)CCCN(C(=O)c1cc2ccccc2oc1=O)c1nc2ccc(F)cc2s1	10%	?	-20%	0	?	-4%
CS(=O)(=O)c1nc([N+](=O)[O-])nn1CCCc1ccccc1	?	13µM*	6.5µM*	-103*	.	?
O=C(N/N=C/c1cccc(NC(=O)c2ccc(Cl)cc2)c1)c1cccc(O)c1	?	13µM*	?	12	-17%	?

Screens deposited in PubChem BioAssay by National Center for Advancing Translational Sciences (NCATS).
